Screens from PubChem.
Six1-Eya2 blk: qHTS Assay for Inhibitors of the Six1/Eya2 Interaction; Homeobox protein SIX1 (Homo sapiens) + Protein phosphatase EYA2 (Homo sapiens), …; AlphaScreen GST-Six1/His-Eya2 binding, biochemical; hits give low values; activity change, % (concentration not given with the values); 360,000 compounds, 0.56% hits; in the data active = activity change below about -65%; inconclusive = mostly about -30% to -63%
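GST-Six1 + His-Eya2 (5X stock: 250/500 nM); Tris pH 8.0, 300 mM NaCl, 0.05% BSA, 0.02% Tween 20; GSH donor/Ni acceptor beads; 1 h 37 °C dark; AlphaScreen readout.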
Eya2 inh: qHTS Assay for Inhibitors of the Phosphatase Activity of Eya2. Protein phosphatase EYA2 (Homo sapiens), O00167. recombinant Eya2, OMFP fluorescence dephosphorylation (OMFP is methylfluorescein phosphate). Potency, µM (doses to about 76.9 µM), for the others: top-dose activity, negative = inhibition, usual class: inhibitors. 330,000 compounds, 0.006% hits. AID 488837, 2010; note: potency is the fitted concentration of half-maximal effect
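Eya2 protein (added as 0.2 uM solution) was preincubated with compound for 10 min at ambient temperature in 50 mM HEPES pH 7.5, 50 mM NaCl, 5 uM MgCl2, 0.05% BSA, 1 mM DTT. OMFP (added at 50 uM) then reacted 10 min; fluorescence read at 485/525 nm.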
L3MBTL1 inh: qHTS Assay for the Inhibitors of L3MBTL1; Lethal(3)malignant brain tumor-like protein 1 (Homo sapiens), Q9Y468; AlphaScreen L3MBTL1–H3K9me1 peptide binding; Potency, µM (titrated, usually from 57.1 µM), inactives show at the top dose activity, negative = inhibition, usual class: inhibitors; 230,000 compounds, 0.66% hits; AID 485360, 2010; note: potency is the fitted concentration of half-maximal effect; nearly all actives have a fitted effect of over 60% in size
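Displacement of a biotinylated histone H3(1-15) peptide monomethylated at Lys9 (75 nM) from L3MBTL1 (50 nM) was measured by AlphaScreen after a 30 min room-temperature compound incubation; cefsulodin titration served as intraplate control.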
B2AR arrestin: qHTS assay of beta-arrestin-biased ligands of beta2-adrenergic receptor. beta-arrestin recruitment to beta2AR, cell-based reporter. Potency, µM (titrated, usually from 46.1 µM), without a hit: top-dose activation, most hits filed as activators. 330,000 compounds, 0.02% hits. AID 492947, 2010;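 note: potency is the fitted concentration of half-maximal effect; 0% = DMSO controls and full agonism = EC100 isoproterenol or metaproterenol; nearly all actives have a fitted effect of over 65% in size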
Target sequence (P07550 whole entry, looked up): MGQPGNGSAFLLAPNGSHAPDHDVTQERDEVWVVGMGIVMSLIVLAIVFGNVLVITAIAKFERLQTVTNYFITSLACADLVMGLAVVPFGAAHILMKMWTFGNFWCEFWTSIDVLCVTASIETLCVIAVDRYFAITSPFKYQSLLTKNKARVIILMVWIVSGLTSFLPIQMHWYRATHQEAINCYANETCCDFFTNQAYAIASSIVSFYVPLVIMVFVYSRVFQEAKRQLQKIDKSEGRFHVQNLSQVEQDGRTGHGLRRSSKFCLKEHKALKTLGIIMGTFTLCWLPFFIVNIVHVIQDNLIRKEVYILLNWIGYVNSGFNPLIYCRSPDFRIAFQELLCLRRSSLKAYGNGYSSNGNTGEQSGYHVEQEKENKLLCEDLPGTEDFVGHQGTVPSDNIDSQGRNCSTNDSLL
CtBP-E1A blk: qHTS Assay for Inhibitors of the CtBP/E1A Interaction; activity change, % (concentration not given with the values); CtBP / adenovirus E1A interaction (AlphaScreen); 340,000 compounds, 0.49% hits; AlphaScreen GST-E1A/His-CtBP binding, 1536-well; hits give low values; AID 651724, 2012; in the data active = activity change below about -65%; inconclusive = mostly about -30% to -63%
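Protein mix (5X: 125 nM each GST-E1A, His-CtBP) was incubated with pinned compound 2 h at 37 deg C in dark, in 50 mM Tris pH 8.0 buffer with 300 mM NaCl. Glutathione donor and nickel acceptor beads followed; AlphaScreen signal read after 1 h.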
Starred values were filed as active, the others as inactive; ? = inconclusive; . = no result shown; [ ] = another dose, or the depositor's remark. The list is not random: actives were taken first. Their share in the collection is about 0.9%. Unless noted, calls come from the whole dose curve; as a rule, active = well fitted curve in the direction sought with a large enough effect; inconclusive = small, poorly fitted or top-dose-only effect, or another doubt; inactive = no such curve, though single readings can be large; an effect the other way counts as inactive or inconclusive. Unless noted, % is set by controls: 0 for no effect and ±100 for the full control effect.

SMILES	Six1-Eya2 blk	Eya2 inh	L3MBTL1 inh	B2AR arrestin	CtBP-E1A blk
O=C(Cc1ccc(Cl)cc1)Oc1cccc2cccnc12	-91*	-4%	?	0%	-83*
c1ccc2c3c(cc(N4CCOCC4)c2c1)OC1(N2CCOCC2)CCCCC1O3 (stereo unspecified)	-8	-3%	28µM*	-1%	11
O=C(Oc1ccc(Cl)c2cccnc12)c1ccco1	-88*	5%	.	?	-83*
Cc1cc(=O)oc2cc(OCC(O)Cn3ccnc3)ccc12 (stereo unspecified)	-5	1%	0%[2.29 µM]	-1%	0
O=C(NNC(=S)NC(=O)c1ccccc1)c1ccc([N+](=O)[O-])cc1	5	-18%	-7%[2.29 µM]	-1%	.
Cc1ccc(C(=O)N/N=C/c2ccc(-c3ccccc3[N+](=O)[O-])o2)cn1	-69*	-1%	19%	0%	?
COc1ccc(/C=N/NC(=O)c2ccn[nH]2)cc1Cn1nc(C)c([N+](=O)[O-])c1C	-2	13%	10%	-1%	.
COc1cccc(C(=O)N/N=C/C(Br)=C/c2ccccc2)c1	-28	1%	-13%	?	-88*
Cc1nc2ccccc2c(=O)n1/N=C/c1c(O)ccc2ccccc12	-27	?	22µM*	0%	?
O=C(N/N=C/c1ccc([N+](=O)[O-])cc1)c1cccs1	-5	-4%	?	0%	.
COc1cc([N+](=O)[O-])cc(/C=N/NC(=O)C(O)(c2ccccc2)c2ccccc2)c1O	?	5%	-6%	0%	-82*
O=[N+]([O-])c1ccccc1C=NN1CCCCCC1	-70*	.	.	.	?
COc1ccc(CNC(=O)CCCCCNc2nc(=S)[nH]c3ccccc23)cc1	?	15%	6%	0%	?
O=C1CN(CC(=O)N2CCCCC2)c2ccccc2O1	-13	-1%	-12%	-1%	-11
O=C(COC(=O)C1CCC(=O)N1)Nc1ccccc1OC(F)F (stereo unspecified)	6	6%	4%	0%	1
Cc1onc(-c2c(Cl)cccc2Cl)c1CO/N=C(\C#N)c1c(Cl)cccc1Cl	14	-29%	21%	0%	13
O=C(C[n+]1ccccc1)Nc1c(Cl)cc(Cl)cc1Cl	1	2%	11µM*	-1%	0
O=C(N/N=C/c1cccc2nccnc12)c1ccccc1O	-89*	6%	?	-1%	-76*
NC(=O)c1cc2ccccc2o/c1=N/NC(=O)c1cccs1	?	1%	.	-1%	-26
CC(=O)NC(c1ccc(C)cc1)c1cc(Cl)c2cccnc2c1O (stereo unspecified)	?	-2%	13%	-1%	-74*
Nc1c(O)ccc2c1C(=O)c1ccccc1C2=O	-74*	-16%	?	0%	?
CC(=O)NC(c1ccco1)c1cc(Br)c2cccnc2c1O (stereo unspecified)	.	14%	?	?	.
O=C(NCCCCO)c1c(-c2ccccc2)oc2c1C(OCCCCCO)CCC2 (stereo unspecified)	15	.	.	.	-11
CCc1sc(C(=O)Nc2cc(S(=O)(=O)N3CCOCC3)ccc2OC)cc1C	?	-16%	-1%	0%	?
CN1/C(=C\C=N\O)C(C)(C)c2ccccc21	7	9%	-4%	3%	3
COc1ccc(S(=O)(=O)n2oc(=O)cc2-c2ccccc2)cc1OC	-95*	-5%	.	0%	?
CCCC1Cc2[nH]c(=O)c(C#N)cc2CO1 (stereo unspecified)	8	9%	.	-1%	-70*
COc1cccc(Nc2nc(-c3sc(N)nc3C)cs2)c1	?	-27%	-9%	0%	-72*
